tim23-1 inh: tim23-1 yeast growth inhibition. S. cerevisiae tim23-1 growth, BacTiter-Glo luminescence, 24 h. inhibition, % at 20 µM. 330,000 tested, 1.3% active;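 active = growth inhibition of the mutant yeast at or above 50%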;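 also: temperature-sensitive mutant grown at 25 °C; plate controls were DMSO-treated mutant yeast for no effect and medium wells lacking yeast for full effect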
TIM10 inh: growth inhibitors of TIM10 yeast strain; AID 463195; inhibition, % at 10 µM; S. cerevisiae TIM10 strain growth, BacTiter-Glo luminescence, 24 h; 330,000 tested, 1.4% active;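 active = inhibition of 40% or more at the single tested concentration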;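 also: wild-type TIM10 isogenic control strain grown at permissive 25 °C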
MPTP inh: blocks calcium-induced mitochondrial swelling; isolated mouse mitochondria, Ca2+ swelling absorbance, 30 min; inhibition, % at 10 µM; 360,000 tested, 1.4% active;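 active = inhibition of 50% or more, scaled per plate between neutral and stimulator controls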;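 also: 0% = DMSO wells given calcium and 100% = 1 mM EGTA wells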
tim10-1 inh: growth inhibitors of tim10-1 mutant yeast; S. cerevisiae tim10-1 ts strain growth, BacTiter-Glo, 24 h; 330,000 tested, 2.2% active; AID 463190; inhibition, % at 20 µM;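 active = inhibition of at least 40%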;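 also: mutant grown at 25 °C; 0% = DMSO wells with yeast and 100% = wells holding no yeast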
Mdm2 MdmX PPI: inhibitors of human Mdm2/MdmX interaction | SaOS-2 split-luciferase Mdm2/MdmX complementation, luminescence | inhibition, % at 8 µM | 330,000 tested, 3% active | AID 485346;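 active = inhibition of at least 50% at 8 µM in the primary screen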
Target sequence (O15151 whole entry, looked up): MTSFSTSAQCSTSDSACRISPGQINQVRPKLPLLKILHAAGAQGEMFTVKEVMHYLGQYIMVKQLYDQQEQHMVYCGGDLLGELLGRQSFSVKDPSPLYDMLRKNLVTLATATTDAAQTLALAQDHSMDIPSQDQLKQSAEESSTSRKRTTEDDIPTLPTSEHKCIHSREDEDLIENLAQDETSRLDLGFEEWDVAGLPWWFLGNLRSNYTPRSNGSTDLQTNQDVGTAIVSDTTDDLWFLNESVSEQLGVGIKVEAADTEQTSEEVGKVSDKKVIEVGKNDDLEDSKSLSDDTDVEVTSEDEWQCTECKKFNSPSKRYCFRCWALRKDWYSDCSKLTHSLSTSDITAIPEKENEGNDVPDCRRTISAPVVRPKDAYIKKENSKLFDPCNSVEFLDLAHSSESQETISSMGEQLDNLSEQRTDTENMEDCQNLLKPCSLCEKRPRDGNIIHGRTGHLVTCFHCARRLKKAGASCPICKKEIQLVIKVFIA
Target sequence (Q00987 whole entry, looked up): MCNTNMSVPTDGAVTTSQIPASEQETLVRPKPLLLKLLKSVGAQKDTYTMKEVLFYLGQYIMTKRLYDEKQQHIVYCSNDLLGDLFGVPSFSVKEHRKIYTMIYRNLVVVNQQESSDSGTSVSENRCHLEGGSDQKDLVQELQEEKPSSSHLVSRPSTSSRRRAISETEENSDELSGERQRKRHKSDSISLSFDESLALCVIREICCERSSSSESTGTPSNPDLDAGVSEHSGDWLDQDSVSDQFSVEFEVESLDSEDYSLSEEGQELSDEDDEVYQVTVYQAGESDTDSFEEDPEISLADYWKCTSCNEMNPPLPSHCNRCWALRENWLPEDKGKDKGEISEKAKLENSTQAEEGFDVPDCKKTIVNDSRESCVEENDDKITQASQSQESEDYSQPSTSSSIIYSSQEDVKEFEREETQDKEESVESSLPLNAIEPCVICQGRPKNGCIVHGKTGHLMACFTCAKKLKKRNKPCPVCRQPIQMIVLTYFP
tim10-1 confirm: confirmation of tim10-1 mutant yeast growth inhibitors | 7,400 tested, 56% active | S. cerevisiae tim10-1 ts strain growth, BacTiter-Glo, 24 h | shares compounds with tim10-1 inh | inhibition, % at 20 µM;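 active = inhibition of yeast growth at or above a set limit in either of two repeat tests at 20 µM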;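 also: tim10-1 mutant grown at permissive 25 °C to find synthetic lethal compounds; 0% = DMSO yeast wells and 100% = medium wells without yeast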
Starred values were filed as active, the others as inactive. Compounds with a hit are over-represented: about 6.3% of the library has one in this group of screens.

For CC1NC(=O)c2cccnc2-n2c1nc1cc(F)ccc1c2=O (stereo unspecified) the results were MPTP inh -1.
Cc1cc(OCc2cc(C(=O)N(C)C(C)c3ccccn3)no2)cc(C)c1Cl (stereo unspecified) was read as tim23-1 inh 27, TIM10 inh 14, MPTP inh -2, tim10-1 inh 41*, Mdm2 MdmX PPI -8 and tim10-1 confirm 12.
For C=C1/C(=C\C=C2/CCC[C@]3(C)[C@@H]([C@H](C)CCCC(C)(C)O)CC[C@@H]23)C[C@@H](O)C[C@@H]1O the results were tim23-1 inh 49, TIM10 inh 6, tim10-1 inh 48*, Mdm2 MdmX PPI 9 and tim10-1 confirm 29.
`CSc1ccccc1C(=O)N1CCc2ccc(NC(=O)c3ccccn3)cc2C1` gave MPTP inh -2.
CC1CCN(S(=O)(=O)c2ccc3ccccc3c2)CC1 was read as tim23-1 inh 34, TIM10 inh -1, MPTP inh 0, tim10-1 inh 44*, Mdm2 MdmX PPI -3 and tim10-1 confirm 31*.
For CCOC(=O)c1cccnc1SCC(=O)N(CC)c1cccc(C)c1 the results were tim23-1 inh 37, TIM10 inh 34, MPTP inh 0, tim10-1 inh 40*, Mdm2 MdmX PPI 15 and tim10-1 confirm 35*.
For CC(C)Oc1ccccc1C1Nc2ccccc2C(=O)N1c1ccc2c(c1)OCCO2 (stereo unspecified) the results were tim23-1 inh 25, TIM10 inh 11, MPTP inh 1, tim10-1 inh 46*, Mdm2 MdmX PPI -62 and tim10-1 confirm 23.
Screening COc1ccc2cc3cc(C(=O)N4CCCC(C)C4)oc3nc2c1 (stereo unspecified) returned tim23-1 inh 44, TIM10 inh 22, MPTP inh 1, tim10-1 inh 45*, Mdm2 MdmX PPI -166 and tim10-1 confirm 13.
Cn1c(=Nc2ccc(N3CCOCC3)cc2)ccc2ccccc21 was read as tim23-1 inh 3, TIM10 inh -3, MPTP inh 0, tim10-1 inh 6 and Mdm2 MdmX PPI 13.
For O=C(NC(=S)Nc1ccccc1N1CCCC1)c1ccc([N+](=O)[O-])cc1 the results were tim23-1 inh 49, TIM10 inh 34, MPTP inh 8, tim10-1 inh 57*, Mdm2 MdmX PPI 23 and tim10-1 confirm 42*.
`N#CC1(NC(=O)COC(=O)Cc2c[nH]c3ccccc23)CCCCC1` gave MPTP inh 0.
CN(C(=S)Oc1ccc(C(=O)Nc2ccccc2)cc1)c1ccccc1 was read as tim23-1 inh 38, TIM10 inh 39, MPTP inh 32, tim10-1 inh 51*, Mdm2 MdmX PPI 25 and tim10-1 confirm 30.
COc1cc(NCCCNC(C)C)c2nccc(C)c2c1 was read as MPTP inh 0.
For COc1ccc(CN2C(=O)CCC2(C)c2nnnn2Cc2ccccc2)cc1 (stereo unspecified) the results were MPTP inh 0.
`COC(=O)CC1(C(=O)OC)Nc2cc(Cl)c(Cl)cc2S(=O)(=O)N1O` (stereo unspecified) gave MPTP inh 0.
`C[C@@H]1CN([C@H](C)CO)C(=O)CCCn2cc(nn2)CO[C@H]1CN(C)C(=O)Nc1ccnc(N2CCOCC2)c1` gave MPTP inh -2.
`CCCc1nc2ccc(C)cn2c1Cc1ccccc1C(F)(F)F` gave MPTP inh -4.
CCn1cc(/C=C(\NC(=O)c2ccccc2)C(=O)NCCCn2ccnc2)c2ccccc21 was read as MPTP inh 1.
Screening COc1ccc(/C=N/Nc2nc(N3CCCCC3)nc(N3CCCCC3)n2)cc1[N+](=O)[O-] returned tim23-1 inh 40, TIM10 inh 19, MPTP inh 0, tim10-1 inh 27 and Mdm2 MdmX PPI 5.
Screening CCOC(=O)[C@]12CCCC=C1N(Cc1ccc3c(c1)OCO3)C(=O)[C@H](CC(=O)NCC13CC4CC(CC(C4)C1)C3)C2 returned MPTP inh 0.
For Cc1ccc(C(=O)O/N=C(\N)c2cccc([N+](=O)[O-])c2)cc1 the results were tim23-1 inh 25, TIM10 inh 39, MPTP inh 0, tim10-1 inh 52*, Mdm2 MdmX PPI 10 and tim10-1 confirm 72*.
Screening Cc1ccc(C)c(NC(=S)NNC(=O)c2csc3c2CCC(C)C3)c1 (stereo unspecified) returned tim23-1 inh 23, TIM10 inh -13, MPTP inh 2, tim10-1 inh 44*, Mdm2 MdmX PPI 9 and tim10-1 confirm 34*.
`CN(C)c1ccccc1C(=O)c1ccccc1N(C)C` gave tim23-1 inh 24, TIM10 inh 30, MPTP inh 1, tim10-1 inh 40*, Mdm2 MdmX PPI -6 and tim10-1 confirm 22.
For CC(C)(c1ccccc1)c1ccc(OCC2CO2)cc1 (stereo unspecified) the results were tim23-1 inh 2, TIM10 inh 14, MPTP inh 1, tim10-1 inh -7 and Mdm2 MdmX PPI 7.
Screening CCOC(=O)C1(C)CCN1C(=O)c1ccc(OC)c(OC)c1 (stereo unspecified) returned MPTP inh -1.
Screening Cc1ccc(C)c(N2CCN(C(=O)c3ccc(CS(=O)Cc4ccc(Cl)cc4)o3)CC2)c1 (stereo unspecified) returned tim23-1 inh 16, TIM10 inh 4, MPTP inh 0, tim10-1 inh 46*, Mdm2 MdmX PPI 14 and tim10-1 confirm -3.
Screening N#C/C(=N\Nc1cccc2ccccc12)c1nnc2n1CCCCC2 returned tim23-1 inh 15, TIM10 inh 9, MPTP inh 2, tim10-1 inh 40*, Mdm2 MdmX PPI 5 and tim10-1 confirm 16.
Screening Cc1ccccc1Cn1cc(NC(=O)c2cc(-c3ccco3)on2)cn1 returned tim23-1 inh -14, TIM10 inh -13, MPTP inh 1, tim10-1 inh -8 and Mdm2 MdmX PPI 0.
Screening CC(=O)SC1CC(=O)N(c2ccc(C(C)(C)C)cc2)C1=O (stereo unspecified) returned tim23-1 inh 43, TIM10 inh 36, MPTP inh 2, tim10-1 inh 55*, Mdm2 MdmX PPI 4 and tim10-1 confirm 53*.
Screening Cc1cc(OCc2cc(C(=O)N(C)Cc3ccccn3)no2)cc(C)c1Cl returned tim23-1 inh 19, TIM10 inh 25, MPTP inh 0, tim10-1 inh 29 and Mdm2 MdmX PPI -69.
For O=C(c1ccc2ccccc2c1O)N1CCCCC1 the results were MPTP inh 1.
COc1ccccc1-c1noc2c1C(=O)NCC2 was read as MPTP inh -1.

Screening results from PubChem.
